This is an account of results in PubChem BioAssay (NCI).

About 83,000 compounds went through this panel and 20% of them were active in at least one assay; those are over-represented in the sample as a whole.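 Step 1: grow cells in 96-well plates. Step 2: add test compound at a single concentration. Step 3: incubate 48 h. Step 4: record percent growth.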 The source made the active and inactive calls. How the source made its calls: active means growth percent below 10; inactive means the rest.

For this test, the system named is HL-60(TB) leukemia. The test is described as follows: NCI-60 one-dose screen, 48 h (100 = growth as untreated, 0 = no growth, -100 = all killed). As to conditions: 10 µM unless noted.
Turning to `CCOc1cc(/C=C/C(=O)CC(=O)/C=C/c2ccc(OC(=O)CNc3nc4ccc(OC)cc4s3)c(OCC)c2)ccc1OC(=O)CNc1nc2ccc(OC)cc2s1`, the growth was 21.5% (inactive).
As for `NC1(CO)COC(c2ccccc2)OC1` (centres undefined), the growth was 89.2% (inactive).
`CCOC(=O)CC1C(CNC(=O)NC)OC(n2cnc3c(NC(=O)Nc4ccccc4)ncnc32)C1O[Si](C)(C)C(C)(C)C` (centres undefined): the growth was 44.5% (inactive).
Under `COc1cc(C2CC(c3ccc(N(C)C)cc3)=NN2C(C)=O)cc(OC)c1OC` (centres undefined) stands -3.98% (active).
Under `O=C(Nc1ccc(-n2cc(-c3ccncc3)c(-c3ccc(Cl)c(O)c3)n2)cc1)c1cc(Cl)cc(Cl)c1` stands 8.45% (active).
Consider `COc1cc(C2Cc3ncccc3-c3[nH]c(=O)c4cccnc4c32)cc(OC)c1OC` (centres undefined), for which the growth was -2.08% (active).
Take `CCOC(=O)c1ccc(Nc2sc(C(=O)c3cccc([N+](=O)[O-])c3)c(N)c2C#N)cc1`: the growth is 4.04% (active).
In the case of `N=C1C(c2nc3ccccc3s2)=C(O)CN1c1cc(Cl)cc(Cl)c1`, the growth is 35.5% (inactive).
As for `O=[N+]([O-])c1cccc(N=Cc2ccccc2)c1`, the growth was 106% (inactive).
In the case of `COc1ccc(/C=C(/C(=O)N2CCN(c3ccc(C)cc3)CC2)c2cc(OC)c(OC)c(OC)c2)cc1N`, the growth is -24.2% (active).
`O=C(Oc1ccccc1)c1ccccc1Cl`: the growth is 76.4% (inactive).
As to `CCOC(=O)c1nn(C2CCCCO2)c2ccc(NC(=O)CN3CCCC3)cc12` (centres undefined), the growth was 97.4% (inactive).
For the compound `CCN1C(=O)N(CC)C2Nn3c(s/c(=C\c4ccccc4F)c3=O)=NC21` (centres undefined), the growth was 7.77% (active).
Consider `CC(=O)OCCC(C)CCC=C(C)C` (centres undefined), for which the growth was 108% (inactive).
As to `Cc1nc2ccc(Cl)cn2c1-c1nnc(SCc2ccc([N+](=O)[O-])cc2)o1`, the growth was 109% (inactive).
As for `O=C(Oc1ccc[nH]c1=O)c1cc([N+](=O)[O-])cc([N+](=O)[O-])c1`, the growth is 75.7% (inactive).
As to `CC(=O)Nc1nonc1-c1nc2ccccc2n1Cc1ccc(C(C)(C)C)cc1`, the growth was 56.8% (inactive).
Regarding `Cc1cccc2c(NCCN(C)C)c3cccc(C(=O)NCCN(C)C)c3nc12`, the growth is -8.73% (active).
Take `[2H]C1([2H])NC([2H])([2H])C([2H])([2H])N(c2ccc(Nc3ncc4cc(C(=O)N(C)C)n(C5CCCC5)c4n3)nc2)C1([2H])[2H]`: the growth is 22.7% (inactive).
As to `COc1ccc2nc3cc(Cl)ccc3c(N3CCN(c4ccnc(N5CCN(C)CC5)n4)CC3)c2c1`, the growth is 29.8% (inactive).
Regarding `CCCC(C)c1ccc(OCCCCCCN2CCNCC2)cc1` (centres undefined), the growth was -44.9% (active).
As for `c1csc(C2=NN3C(C2)c2ccccc2OC3c2ccncc2)c1` (centres undefined), the growth was 97.8% (inactive).
`C1=C(Cc2ccccc2)n2cnc3ncnc(c32)S1`: the growth was 75.1% (inactive).
Under `COc1ccc(NC(=O)Nc2ccc(-c3cccnc3)cc2N2CCC(CO)CC2)cc1` stands 88.6% (inactive); under `COC(=O)CCCCCN=Cc1c(O)c(O)c(C(C)C)c2cc(C)c(-c3c(C)cc4c(C(C)C)c(O)c(O)c(C=NCCCCCC(=O)OC)c4c3O)c(O)c12`, 15.4% (inactive); under `CC(=O)N1N=C(c2ccc(Nc3nc(Nc4ccc(F)cc4)nc(Nc4ccc(F)cc4)n3)cc2)CC1c1ccc(N(C)C)cc1` (centres undefined), 10% (active).
Take `c1ccc(Cn2nc3c(c2-c2ccccc2)-c2oncc2CC3)cc1`: the growth is 92.2% (inactive).
Consider `COc1c(O)cc2oc3cc(O[C@@H]4OC(C)[C@@H](O)[C@H](O)C4O)c(CC=C(C)C)c(O)c3c(=O)c2c1CC=C(C)C` (some centres undefined), for which the growth was 90.4% (inactive).
On to `O=C(Nc1ccc(NS(=O)(=O)c2ccc(F)cc2)cc1)C12CC3CC(CC(C3)C1)C2`, for which the growth is 96.1% (inactive).
For the compound `C[Se]C(=O)CC1=C2C=C(F)C=CC2/C(=C\c2ccc(S(C)=O)cc2)C1C` (centres undefined), the growth was -40% (active).
Consider `Cc1cc(N(CCCNc2ccnc3cc(Cl)ccc23)Cc2ccco2)nc(N2CCN(C)CC2)n1`, for which the growth is 38% (inactive).
On to `Nc1c(C(=O)Nc2ccccc2)sc2nc3c(cc12)CN(C(=O)OCc1ccccc1)CC3`, for which the growth was 17.1% (inactive).
Take `Clc1ccc(-c2cc(-c3ccccc3)nc(N3CCN(CCCNc4ccnc5cc(Cl)ccc45)CC3)n2)cc1`: the growth was -39% (active).
Under `Cc1c(Cl)cccc1NC(=O)c1sc2nc3c(cc2c1N)CCCCCC3` stands -15.9% (active); under `CCCCCO/N=C\c1c2c(O)c3c(O)c(C)c4c(c3c1O)C(=O)C(C)(O/C=C\C(OC)C(C)C(OC(C)=O)C(C)C(O)C(C)C(O)C(C)/C=C\C=C(\C)C(=O)N2)O4` (centres undefined), -6.96% (active).
As to `CCOC(=O)C1=C(C)NC(SCc2nnc(-c3ccc(Cl)cc3)o2)=NC1c1ccc(Cl)cc1` (centres undefined), the growth is 21.4% (inactive).
Then `Nc1n[nH]c2cccc(C#Cc3cccc(NC(=O)c4ccc(N5CCOCC5)c(C(F)(F)F)c4)c3)c12`, with 2.04% (active).
Under `O=C(CBr)c1ccc(OC(=O)c2ccccc2)cc1` stands 95.5% (inactive).
On to `CC(=O)Nc1ccc([I+]c2ccc([N+](=O)[O-])cc2)cc1`, for which the growth is 109% (inactive).
